According to PubChem BioAssay (NCATS):
Results filed as inconclusive are left out. The source made the active and inactive calls. The call rests on the fitted dose curve; in most records, active means well fitted curve in the direction sought with a large enough effect; inconclusive means small, poorly fitted or top-dose-only effect, or another doubt; inactive means no such curve, though single readings can be large; an effect the other way counts as inactive or inconclusive.

Columns and labels:
[1] = qHTS for ATAD5 Agonist screened against the NCATS CANVASS Library (AID 1347367);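 further: luciferase reporter driven by ATAD5 which rises upon DNA damage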
In short: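 HEK293T cells stably carrying an ATAD5-controlled luciferase reporter (2000 cells/well) attached for 5 hr, then received compounds in an 11-point series for 16hr at 37C. Luminescence was read after a 30 min room-temperature reagent step.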

[2] = MCF7 Cancer Cell Toxicity qHTS against the NCATS CANVASS Library (AID 1347369); further: series mostly up to about 46 µM
In short: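 MCF7, 500 cells/well; cpds 11-pt qHTS; 72 hr, 37C/5% CO2; CellTiterGlo ATP luminescence.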

[3] = qHTS for ATAD5 Antagonist screened against the NCATS CANVASS Library (AID 1347370);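 further: HEK293T cells carrying an ATAD5 luciferase reporter co-treated with 10 µM 5-fluorouridine; series mostly up to about 46 µM; nearly all actives have a fitted effect of over 65% in size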
In short: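 HEK293T cells with a stably integrated ATAD5-controlled luciferase reporter were exposed to compounds (11-pt) alongside 10 uM 5-fluorouridine as ATAD5 stabilizer for 16hr at 37C. Viability was read by CellTiter-Fluor fluorescence, then ATAD5 by luminescence.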

[4] = J3T Cancer Cell Toxicity qHTS against the NCATS CANVASS Library (AID 1347371)
In short: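 J3T dog glioma cells (500 cells/well) were exposed to compounds in an 11-point series for 72 hr at 37C, 5% CO2. Cytotoxicity was read as ATP content by CellTiterGlo luminescence.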

[5] = target: Nuclear receptor subfamily 1 group I member 3 (Homo sapiens) (UniProt Q14994); assay: qHTS for Constitutive Androstane Receptor (CAR) Antagonist screened against the NCATS CANVASS Library (AID 1347372);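 further: cells stimulated with 50 nM CITCO agonist so inhibition reflects antagonism; series mostly up to about 46 µM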
Chain of Nuclear receptor subfamily 1 group I member 3 (Homo sapiens) (Q14994 whole entry, looked up): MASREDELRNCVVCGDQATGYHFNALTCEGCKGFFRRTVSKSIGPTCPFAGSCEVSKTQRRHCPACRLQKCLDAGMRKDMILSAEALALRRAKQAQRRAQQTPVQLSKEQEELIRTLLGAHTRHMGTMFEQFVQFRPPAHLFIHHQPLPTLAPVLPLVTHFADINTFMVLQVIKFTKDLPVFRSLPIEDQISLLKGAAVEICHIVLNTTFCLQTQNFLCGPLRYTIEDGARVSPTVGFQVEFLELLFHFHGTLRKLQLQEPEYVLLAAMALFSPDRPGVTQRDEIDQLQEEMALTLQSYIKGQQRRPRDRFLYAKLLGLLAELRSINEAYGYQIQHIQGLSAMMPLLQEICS
In short: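 HepG2-CYP2B6-hCAR double-stable cells plated, 4hr attach; cpd pin-transferred; CITCO 50 nM final; 24hr 37C/5% CO2; CellTiter-Fluor 1hr (fluorescence), then ONE-Glo luminescence.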

[6] = target: Nuclear receptor subfamily 1 group I member 3 (Homo sapiens) (UniProt Q14994); assay: qHTS for Constitutive Androstane Receptor (CAR) Agonist screened against the NCATS CANVASS Library (AID 1347373);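 further: every well also contained 1.5 µM PK11195 alongside the test compound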
In short: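 HepG2 cells stably expressing hCAR and a CYP2B6-2.2kb luciferase reporter were treated for 24hr at 37C with compounds (11-point qHTS) in the presence of 1.5uM PK11195. Reporter activation was read by ONE-Glo luminescence.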

[7] = qHTS for Hypoxia signaling pathway (HIF-1) antagonists against the NCATS CANVASS Library (AID 1347374);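 further: HRE-bla ME-180 cells stimulated with cobalt chloride to stabilize HIF-1alpha; series mostly up to about 38 µM; nearly all actives have a fitted effect of over 60% in size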
In short: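 HRE-bla ME-180 cells (2,000/well, 0.5% dialyzed FBS) were pre-incubated 5 h, then given an 11-point compound series plus CoCl2 (60 uM solution as added) for 17 h at 37C. CCF4 β-lactamase read (ex 405, em 460/530 nm) after 2 h at RT.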

[8] = qHTS for Hypoxia signaling pathway (HIF-1) agonists against the NCATS CANVASS Library (AID 1347375)
In short: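 HRE-bla ME-180 cells (beta-lactamase reporter under hypoxia responsive element) in 0.5% dialyzed FBS medium, 5 h at 37C, then compound 17 h, 11-point qHTS series. CCF4-AM FRET substrate 2 h RT; 460/530 nm emission read.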

[9] = 10-beta competent E. coli microbial cell viability qHTS against the NCATS CANVASS Library (AID 1347376); further: series mostly up to about 46 µM
In short: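 10-beta competent E. coli (0.9 OD culture diluted to 0.2 OD) exposed to compounds in an 11-point qHTS series, incubated overnight at 37C, 5% CO2. Viability read as ATP by BacTiter-Glo luminescence after 20 min at room temperature.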

[10] = DH5-alpha competent E. coli microbial cell viability qHTS against the NCATS CANVASS Library (AID 1347377); settings: outcome: dose series up to 46.1 µM unless noted
In short: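 DH5-alpha E. coli suspension (0.9 OD culture diluted to 0.2 OD) exposed to compounds in an 11-point series, overnight at 37C, 5% CO2. Viability read as ATP by BacTiter-Glo luminescence after 20 min at room temperature.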

[11] = qHTS for H2AX Agonists against the NCATS CANVASS Library (AID 1347378)
In short: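 CHO-K1 cells were plated overnight at 37C, then exposed to compounds (concentration series, 0.76% DMSO final) for 3 hr at 37C. Lysates received Eu-cryptate anti-pH2AX (S139) and d2 anti-H2AX antibodies; after 24 hr at room temperature, TR-FRET 665/620 nm ratio was read.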

[12] = qHTS for Inflammasome Signaling Inhibitors: IL-1-beta AlphaLISA screen against the NCATS CANVASS Library (AID 1347379);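 further: human THP-1 cells primed with LPS then triggered with ATP; secreted IL-1B measured as AlphaLISA emission at 615 nm; lower signal means less IL-1B release which is the wanted effect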
In short: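 Human THP-1 cells were pretreated 1 hr at 37 °C with compounds (up to 57.5 uM final), then stimulated with LPS (250 ng/mL final) and ATP (1.25 mM final). Secreted IL-1B was read by AlphaLISA after 16 hr.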

[13] = Inflammasome Signaling qHTS Counterscreen: IL-1-beta AlphaLISA counterscreen against the NCATS CANVASS Library (AID 1347381);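 further: cell-free check with purified IL-1β in medium and no THP-1 cells; series mostly up to about 57 µM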
In short: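 To flag interference with the AlphaLISA read-out, a known amount of purified IL-1-beta (4 pg) replaced cell supernatant. Detection used anti-IL-1-beta acceptor beads, biotinylated antibody and streptavidin donor beads at room temperature.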

[14] = qHTS for Activators of p53 Stress Response Pathway screened against the NCATS CANVASS Library (AID 1347388)
In short: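 Beta-lactamase reporter driven by p53 response elements in HCT-116 cells, read as the 460 nm/530 nm emission ratio after CCF4 loading, following 16 h of exposure to an 11-point series. Cell viability was measured in the same wells by CellTiter-Glo luminescence.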

[15] = qHTS assay for small molecule disruptors of mitochondrial membrane potential screened against the NCATS CANVASS Library (AID 1347389); further: series mostly up to about 46 µM; nearly all actives have a fitted effect of over 60% in size
In short: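 HepG2 cells (2,000/well) were plated overnight at 37C, exposed to compound for 1 hr at 37C/5% CO2, then loaded with Mito-MPS dye for 30 min. Depolarization was read as a drop in red (590 nm) to green (535 nm) fluorescence ratio.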

[16] = Secretion counterscreen for inhibitors of the SERCaMP assay screened against the NCATS CANVASS Library (AID 1347390);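 further: light from luciferase secreted into medium read as a measure of general secretion; series mostly up to about 77 µM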
In short: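 SH-SY5Y cells expressing constitutively secreted GLuc, 1000 cells/well, attached 4 h at 37C, then exposed to compounds (0.001 - 77 uM, 11-pnt series) for 20 h. Coelenterazine added; luminescence read to flag secretory-pathway interferers.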

[17] = qHTS for activators of Nrf2/ARE signaling pathway screened against the NCATS CANVASS Library (AID 1347391); further: nearly all actives have a fitted effect of over 60% in size
In short: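 ARE-bla HepG2 beta-lactamase reporter cells, 2000 cells/well, were preincubated 5 h, then exposed to compounds (11-point series) for 16 h at 37C. CCF4 fluorescence (ex 405, em 460/530 nm) after 2 h at room temperature.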

[18] = qHTS for inhibitors of ER calcium dysfunction: SERCaMP assay screened against the NCATS CANVASS Library (AID 1347393);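 further: series mostly up to about 77 µM; lower secreted reporter signal means inhibitor of ER calcium depletion; nearly all actives have a fitted effect of over 40% in size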
In short: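 Thapsigargin-induced ER calcium depletion drives GLuc-SERCaMP secretion from SH-SY5Y cells; compounds given 16 h beforehand were scored by lowered coelenterazine luminescence after 4 h challenge.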

[19] = Vero-766 cells viability qHTS against the NCATS CANVASS Library: Counterscreen for Zika virus inhibition assay (AID 1347394); further: series mostly up to about 46 µM; nearly all actives have a fitted effect of over 60% in size
In short: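 Uninfected Vero 766 (African green monkey) cells, 1000/well, attached overnight, then exposed 72 h at 37C to compounds (11-point qHTS). Viability read by CellTiter-Glo luminescence; media-only wells served as 100% inhibition.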

[20] = qHTS for inhibitors of Wild type Zika virus screened against the NCATS CANVASS Library (AID 1347396);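 further: ATP luminescence of surviving cells so rescue from viral cell killing; series mostly up to about 46 µM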
In short: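 Using ATP-based luminescence (CellTiter Glo), this screen scores rescue of Vero 766 cells from wild-type Zika killing at 72 h post-infection. Compounds are tested in a concentration series.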

[21] = Viability qHTS for inhibitors of the SERCaMP assay screened against the NCATS CANVASS Library (AID 1347400); further: series mostly up to about 92 µM; nearly all actives have a fitted effect of over 70% in size
In short: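 SH-SY5Y-GLuc SERCaMP MJH297-derived cells (1000 cells/well) were pre-incubated 4 h at 37C, then exposed to compounds for 48 h. Viability was read as CellTiter-Glo luminescence; bortezomib served as positive control.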

[22] = Redox Reaction Profiling qHTS: Assay Interference Panel against the NCATS CANVASS Library (AID 1347401)
In short: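 Cell-free redox surrogate: 5 uM resazurin + 200 uM DTT, 50 mM HEPES pH 7.3/50 mM NaCl; cpds pinned, 11-pt qHTS; Ex525/Em598 read t0 and t=15 min, dark.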

Measured: Potency

O=C(O)Cc1c[nH]c2ccccc12
inactive: all assays above
